Source: PubChem BioAssay (The Scripps Research Institute Molecular Screening Center)
Compounds with a hit are over-represented: about 1.9% of the library has one in this group of screens.
LYPLA2 inh = LYPLA2 (human) inhibition in PME1 counter-screen. O95372. recombinant LYPLA2, FP-Rh probe fluorescence polarization. inhibition, % at 5.9 µM. 320,000 tested, 0.38% active. AID 2177;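 active means inhibition above the screen-wide mean plus 3 SD, limit set per campaign, cut at about 26% in these data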
Target sequence (O95372 whole entry, looked up): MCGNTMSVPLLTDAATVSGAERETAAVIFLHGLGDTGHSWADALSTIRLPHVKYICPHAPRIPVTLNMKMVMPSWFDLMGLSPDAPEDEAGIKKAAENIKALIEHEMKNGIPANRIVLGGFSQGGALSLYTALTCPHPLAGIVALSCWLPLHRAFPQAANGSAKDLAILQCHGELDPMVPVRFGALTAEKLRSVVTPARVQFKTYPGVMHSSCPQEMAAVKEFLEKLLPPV
GSTO1 counter = GSTO1 inhibition, counter-screen for RBBP9 inhibitors | recombinant GSTO1, activity-based probe fluorescence polarization | inhibition, % at 5.96 µM | AID 1974 | P78417 | 300,000 tested, 1.1% active;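 active means inhibition above the campaign mean inhibition plus 3 SD, cut at about 35% in these data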
LYPLA1 counter = LYPLA1 (human) inhibition in PME1 counter-screen; O75608; recombinant LYPLA1, FP-Rh probe fluorescence polarization; inhibition, % at 5.9 µM; 320,000 tested, 0.16% active;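 active means inhibition above the mean of all tested compounds plus 3 SD, set per campaign, cut at about 14% in these data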;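 further: inhibitors block serine hydrolase probe labeling of LYPLA1 so polarization falls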
Fam108B inh = counter-screen for RBBP9 inhibitors: inhibitors of mouse Fam108B. recombinant Fam108B, FP-Rh probe fluorescence polarization. inhibition, % at 9.51 µM. 300,000 tested, 0.33% active. AID 1947;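 active means inhibition above the screen mean inhibition plus 3 SD, computed separately per campaign, cut at about 18% in these data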;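 further: inhibitors lower polarization as less probe binds the enzyme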
PME-1 inh = PME-1 (human) inhibition; 320,000 tested, 0.53% active; Q9Y570; inhibition, % at 5.9 µM; recombinant PME-1, FP-Rh probe fluorescence polarization;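 active means inhibition above the campaign mean of all compounds plus 3 SD, cut at about 26% in these data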;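 further: competitive labeling of PME-1 active site by serine hydrolase directed probe; inhibitors block probe labeling so polarization falls and inhibition rises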
Target sequence (Q9Y570 whole entry, looked up): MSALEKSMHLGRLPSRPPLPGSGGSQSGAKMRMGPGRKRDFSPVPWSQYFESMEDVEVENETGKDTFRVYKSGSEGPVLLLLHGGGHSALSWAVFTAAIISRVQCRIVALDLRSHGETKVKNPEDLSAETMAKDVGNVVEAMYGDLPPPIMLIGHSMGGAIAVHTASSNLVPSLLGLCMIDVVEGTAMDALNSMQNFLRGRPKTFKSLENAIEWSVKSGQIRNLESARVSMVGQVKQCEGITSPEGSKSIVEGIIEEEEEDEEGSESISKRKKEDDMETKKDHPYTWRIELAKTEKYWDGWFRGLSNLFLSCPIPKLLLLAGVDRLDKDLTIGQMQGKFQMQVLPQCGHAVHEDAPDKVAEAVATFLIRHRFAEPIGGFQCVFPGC
PREPL inh = inhibitors of human prolyl oligopeptidase-like enzyme PREPL. Q4J6C6. recombinant PREPL, fluorescence polarization activity-based probe. inhibition, % at 5.96 µM. 320,000 tested, 0.68% active. AID 2751
PREPL inh cf = human PREPL inhibition, confirmation; 2,000 tested, 67% active; recombinant PREPL, fluorescence polarization activity probe; shares compounds with PREPL inh; inhibition, % at 5.96 µM
Each line names hits and unclear results; the compound was inactive in the other large screens (follow-up assays come after a bar, where shown). Unless noted, no stated cut-off is given here; in the data, active means inhibition above about 43%; inactive means the rest.

CN1CCN(C(=O)C2=C[C@@H](c3ccc(C(F)(F)F)cc3)C[C@@H](OCCCCO)O2)CC1	PREPL inh 45.4 | PREPL inh cf 53.7
CCOc1ccc(-c2cnc(NCc3cccc4ccccc34)n2CCOC)cc1	PREPL inh 47.4 | PREPL inh cf inactive
COc1cccc(CSc2nnc(-c3ccncc3)n2N)c1	none
CN(CC(O)COCc1ccccc1F)C1CCCCC1 (stereo not given)	PREPL inh 44 | PREPL inh cf inactive
CC(C)NC(=O)c1ccc(NC(=O)CC2SC(N3CCCCC3)=NC2=O)cc1 (stereo not given)	PREPL inh 80.3 (no result: GSTO1 counter, Fam108B inh) | PREPL inh cf inactive
COc1ccc(Nc2nc(N3CCCCC3)c3ccccc3n2)cc1	PREPL inh 59.7 | PREPL inh cf inactive
O=C(COc1ccc(Cl)cc1)Nc1ccc(N2CCN(C(=O)c3ccco3)CC2)cc1	PREPL inh 48.6 | PREPL inh cf 48.2
Cc1ccccc1NC(=O)C(C)OC(=O)CNS(=O)(=O)c1ccc(C#N)cc1 (stereo not given)	none
CCN(C[C@H]1N[C@@](Cc2ccccc2)(C(=O)OC)[C@H]2C(=O)N(C)C(=O)[C@@H]12)C(=O)Nc1ccc(Cl)cc1	none (no result: LYPLA2 inh, GSTO1 counter, LYPLA1 counter, Fam108B inh, PME-1 inh)
O=C(NNc1c2ccccc2nc2ccccc12)c1ccccc1O	PME-1 inh 54.0, PREPL inh 46.3 | PREPL inh cf inactive
Cc1cc(NC(=O)c2cc(-c3ccncc3)nc3ccccc23)ccc1Br	none (no result: LYPLA2 inh, GSTO1 counter, LYPLA1 counter, Fam108B inh, PME-1 inh)
C[n+]1c(-c2ccccc2)sc([S-])c1-c1ccccc1	PREPL inh 57 | PREPL inh cf 69
CCN(CCN(C)C)C(=O)C1CCN(S(=O)(=O)c2c(C)noc2/C=C/c2ccccc2F)CC1	PREPL inh 43.5 | PREPL inh cf inactive
CCOc1ccc(CN2CCN(CCCc3ccccc3)CC2CCO)cc1 (stereo not given)	none
O=C(CSc1ccc(Cl)cc1)Nc1ccc(N2CCN(C(=O)c3ccco3)CC2)cc1	PREPL inh 48.0 | PREPL inh cf 48.6
Cc1[nH]c2ccc(C(=O)NCCCN3CCCCCC3)cc2c1C	PREPL inh 46.1 | PREPL inh cf inactive
CC12CCC(=O)N1C(C(=O)NCc1ccccc1Cl)CS2 (stereo not given)	none
Cc1[nH]c2ccccc2c1C(c1ccncc1)N1CCN(c2ccccn2)CC1 (stereo not given)	PREPL inh active | PREPL inh cf inactive
Cc1onc(-c2ccccc2Cl)c1C(=O)Nc1nnc(-c2ccc(Br)cc2)s1	none
O=C(/C=C/c1ccc([N+](=O)[O-])cc1)OCC(=O)c1ccc[nH]1	none (no result: LYPLA2 inh, GSTO1 counter, LYPLA1 counter, Fam108B inh, PME-1 inh)
COc1ccc(-c2cn(Cc3ccc4c(c3)C(=O)c3ccccc3C4=O)nn2)cc1	PREPL inh 48.4 | PREPL inh cf inactive
CC(=O)Nc1ccc(NC(=O)c2cccc3ccccc23)cc1	none
Cc1ccc(OCC(=O)Nc2ccc(N3CCOCC3)cc2)cc1	PREPL inh 44.9 | PREPL inh cf inactive
CN(Cc1nc2ccccc2c(=O)[nH]1)C(=O)COc1ccccc1Cc1ccccc1	none (no result: GSTO1 counter, Fam108B inh)
CC(C)(C)c1ccc(OCCC(=O)Nc2ccc(N3CCOCC3)cc2N2CCOCC2)cc1	PREPL inh 49.3 | PREPL inh cf inactive
O=C(COc1cccc(C(F)(F)F)c1)NCC(c1cccs1)N1CCOCC1 (stereo not given)	none (no result: GSTO1 counter, Fam108B inh)
CCCC(C(=O)NNC(=O)c1ccncc1)c1ccccc1 (stereo not given)	none (no result: LYPLA2 inh, GSTO1 counter, LYPLA1 counter, Fam108B inh, PME-1 inh)
Cc1ccc(CNC(=O)c2ccc3c(=O)[nH]c4c(C(=O)NCC5CCCO5)sc(=S)n4c3c2)cc1 (stereo not given)	PREPL inh 44.1 | PREPL inh cf 46.2
O=C(CCN1CCC(c2cccs2)=N1)c1cccs1	none
COc1ccc(CCNC(=O)CSc2ccc3ccccc3c2)cc1OC	none
Nc1ccc2ncccc2c1N	PREPL inh 47.5 | PREPL inh cf 46.0
Cc1cc(C)n2nc(/C(C#N)=C/c3ccccn3)c(C#N)c2n1	PREPL inh 64.8 | PREPL inh cf inactive
Cc1ccc(-c2nnn(CC(=O)N(c3cccc(F)c3)C(C(=O)NC(C)(C)C)c3ccco3)n2)o1 (stereo not given)	none
CCOc1ccc2[nH]c3c(N4CCc5ccccc5C4)ncnc3c2c1	PREPL inh 54 | PREPL inh cf 65
COc1ccc(CC(=O)OCc2csc(CC(=O)Nc3ccc(C)cc3)n2)cc1	none (no result: LYPLA2 inh, GSTO1 counter, LYPLA1 counter, Fam108B inh, PME-1 inh)
COc1cc(C2NCCc3c2[nH]c2ccccc32)ccc1OC(C)C (stereo not given)	PREPL inh 44.0 | PREPL inh cf inactive
CCc1cccc(C)c1NC(=S)N(Cc1cccnc1)Cc1ccco1	none
O=C(O)COc1ccccc1/C=N/NC(=O)CSc1nnc(SCc2cccc3ccccc23)s1	none
Cc1ccc(C2CC(c3ccc(C)cc3)n3nc(N)nc3N2)cc1 (stereo not given)	PREPL inh 52.8 | PREPL inh cf 48.2
Cc1nc2scc(-c3cccs3)c2c(=O)[nH]1	none
C[C@]12CCC[C@H](O1)c1c(cc3c(c1O)C(=O)c1c(O)cc(O)cc1C3=O)O2	none
Cc1cc(N2CCN(c3ccc([N+](=O)[O-])c4cccnc34)CC2)c2ccccc2n1	none
Cc1cccc(OCCCC(=O)NNC(=O)c2ccccn2)c1	none (no result: GSTO1 counter, Fam108B inh)
NC(=O)C1CCN(c2ccc3c(c2)S(=O)(=O)c2ccccc2C3=O)CC1	none
Cc1ccccc1C(=O)N1CCN(c2ccc(NC(=O)CSc3ccc(Cl)cc3)cc2)CC1	PREPL inh 64.9 | PREPL inh cf 50.5
O=C(Nc1ccc2c(c1)CCC2)C1CCN(c2c3c(nc4ncnn24)CCC3)CC1	PREPL inh 45.6 | PREPL inh cf inactive
O=C(C[n+]1ccc2ccccc2c1)c1cccc2ccccc12	PREPL inh 51.7 | PREPL inh cf inactive
O=C(NC1CCCCC1)c1ccc(-c2cccc([N+](=O)[O-])c2)o1	none
O=C(NC1CCCCC1)c1ccc(-c2ccccc2F)o1	none (no result: LYPLA2 inh, GSTO1 counter, LYPLA1 counter, Fam108B inh, PME-1 inh)
c1ccc(CN2CCN(c3nc(N4CCOCC4)c4ccccc4n3)CC2)cc1	PREPL inh 46.1 | PREPL inh cf inactive
